Assay outcomes (PubChem BioAssay)
TDP1 cell CPT = qHTS for Inhibitors of human tyrosyl-DNA phosphodiesterase 1 (TDP1): qHTS in cells in presence of CPT. Potency, µM (doses to about 46.2 µM), for the others: at the highest dose activity change, negative = growth inhibition, hits mostly inhibitors. chicken DT40 Tdp1-/-;hTDP1 cells + 20 nM CPT, ATP luminescence, 48 h. 12% of 420,000 active. AID 686979, 2013; also: potency is read from the fitted curve at half-maximal effect; nearly all actives have a fitted effect of over 55% in size
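Cell growth measured by CellTiter-Glo luminescence after a minimum 48 h, 37 C compound exposure with 20 nM CPT in Tdp1-knockout DT40 cells stably expressing hTDP1, seeded 400/well; qHTS titration format.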
TDP1 cell noCPT = qHTS for Inhibitors of human tyrosyl-DNA phosphodiesterase 1 (TDP1): qHTS in cells in absence of CPT; DT40 Tdp1-/- hTDP1 cells, no CPT, ATP luminescence, 48 h; Potency, µM (highest dose often 46.2 µM), without a hit: at the highest dose activity change, negative = growth inhibition, most hits filed as inhibitors; 15% of 420,000 active; AID 686978, 2013; also: potency is read from the fitted curve at half-maximal effect; nearly all actives have a fitted effect of over 55% in size
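Chicken DT40 Tdp1-/- cells complemented with human TDP1, screened without camptothecin (DMSO vehicle only), 400 cells/well. Compounds pin-transferred, cells incubated at 37 °C for at least 48 hr. Growth read as ATP-dependent luminescence (CellTiter-Glo, 30 min at RT).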
ELG1 repair inh = qHTS screen for small molecules that inhibit ELG1-dependent DNA repair in human embryonic kidney (HEK293T) cells expressing luciferase-tagged ELG1; Potency, µM (titrated, usually from 46.1 µM), without a hit: at the top dose activity change, negative = inhibition, usual class: inhibitors; 2.3% of 330,000 active; HEK293T ELG1-luciferase reporter, luminescence, 16 h; DNA damage induced by 5-fluorouridine; also: potency is read from the fitted curve at half-maximal effect; nearly all actives have a fitted effect of over 55% in size
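Reporter activity after DNA damage by 5-fluorouridine is monitored. Compound-treated cells incubate 16 hr at 37 °C, then ONE-Glo is added for 30 min before luminescence reading.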
IL-1B inflam inh = qHTS for Inhibitors of Inflammasome Signaling: IL-1-beta AlphaLISA Primary Screen; THP-1 LPS/ATP IL-1B secretion, AlphaLISA, 16 h; hits give low values; activity change, % at 57.5 µM; 4.7% of 360,000 active; in the data active = activity change below about -50%; inconclusive = mostly about -30% to -49%
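Secreted IL-1B measured by AlphaLISA bead assay after 16 h compound exposure of THP-1 cells; compounds (final up to 57.5 uM) added 1 h before LPS (250 ng/mL) and ATP (1.25 mM) stimulation; lower signal means less secretion.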
HT1080 IDH1KD tx = qHTS for induction of synthetic lethality in tumor cells producing 2HG: qHTS for the HT-1080-IDH1KD cell line | HT-1080 IDH1 knockdown viability, ATP luminescence, 48 h | Potency, µM (highest dose often 46.1 µM), without a hit: top-dose activity, negative = toxicity, usual class: cytotoxic | 2% of 360,000 active | AID 686971, 2013;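 also: potency is read from the fitted curve at half-maximal effect; 0% = DMSO wells and -100% = cell-free medium wells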
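IDH1KD HT-1080 cells, 750/well, RPMI + 5% FBS; compound pinned after 2 h settling; 48 h, 37 °C; CellTiter-Glo luminescence; % activity normalised to DMSO and no-cell wells; curves fitted, classed by r2 and efficacy.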
HT1080NT lethal = qHTS for induction of synthetic lethality in tumor cells producing 2HG: qHTS for the HT-1080-NT fibrosarcoma cell line; HT-1080-NT fibrosarcoma viability, CellTiter-Glo ATP luminescence, 48 h; Potency, µM (titrated, usually from 46.1 µM), for the others: at the top dose activity, negative = less viability, actives largely listed as cytotoxic; 1.6% of 360,000 active; AID 686970, 2013;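 also: NT is the 2HG producing partner of a matched IDH1 knockdown line; potency is read from the fitted curve at half-maximal effect; 0% = DMSO-treated cells and -100% = media-only wells without cells; nearly all actives have a fitted effect of over 55% in size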
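Luminescent CellTiter-Glo readout after 48 hours of compound exposure at 37 degrees C defined viability of HT-1080-NT cells. Activity was normalized to DMSO wells and cell-free media wells; concentration-response curves were fitted and assigned curve classes.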
Active calls of the source: *; ? = inconclusive; / = no result shown; ! = not confirmed by another sample. The list is not random: actives were taken first. Their share in the collection is about 19%. Unless noted, calls follow the shape of the dose curve; as a rule, active = well fitted curve in the direction sought with a large enough effect; inconclusive = small, poorly fitted or top-dose-only effect, or another doubt; inactive = no such curve, though single readings can be large; an effect the other way counts as inactive or inconclusive. Unless noted, % is scaled to controls: 0 for no effect and ±100 for the full control effect.

SMILES | TDP1 cell CPT | TDP1 cell noCPT | ELG1 repair inh | IL-1B inflam inh | HT1080 IDH1KD tx | HT1080NT lethal
OC[C@@H]1CN(Cc2cccnc2)C[C@H](n2cnc3c(N4CCN(c5ccccc5)CC4)ncnc32)O1 | ? | 16µM* | / | -79* | 0% | 4%
COc1ccc(N2CCN(C(=O)c3nn(C)c4c3CSc3ccccc3-4)CC2)cc1 | -109% | ? | / | / | / | /
CCNC(=O)c1cc2c(=O)n3cccc(C)c3nc2n(CCc2ccccc2)c1=N | ? | 13µM* | ? | 13 | -4% | -6%
COc1cccc(C2C(C(=O)Nc3ccc(Cl)cc3)=C(C)Nc3nc4ccccc4n32)c1 (configuration not stated) | 21µM* | -4% | / | / | / | /
CCOC(=O)C1=CN(Cc2cccc(F)c2)S(=O)(=O)N(CC)C1c1ccc(F)c(Cl)c1 (configuration not stated) | ? | ? | 0% | 2 | -2% | 5%
Cc1ccc(SCC(=O)N2CCN(S(=O)(=O)c3cccs3)CC2)cc1 | -12% | ? | 0% | -14 | 0% | 1%
Cc1cc([N+](=O)[O-])nn1CC(=O)NC(C)c1ccccc1 (configuration not stated) | 12% | -1% | 29% | 16 | 14% | 2%
Nc1ccc2c3c(ccc([N+](=O)[O-])c13)CC2 | ? | 7.3µM* | / | ? | -3% | 0%
CC(=O)Nc1ccc(SCC(=O)N(C)C2CCS(=O)(=O)C2)cc1 (configuration not stated) | -14% | -5% | 15% | -10 | 14% | 12%
CN1C(=O)/C(=C\C(=O)c2cccs2)c2ccccc21 | 13µM* | 9.2µM* | ? | -103* | ? | 10µM*
N[C@H](C(=O)O)[C@@H](O)c1ccc(O)c(O)c1 | ? | -11% | / | / | / | /
Cc1ccc2nc(-c3ccccn3)[nH]c2c1 | ? | ? | ? | -4 | 18µM* | ?
Cc1cc(C)c(S(=O)(=O)N2CCN=C2c2ccccc2)cc1C | -4% | -24% | -6% | 30 | -17% | -2%
CCCCNc1c(-c2ccc(SC3CCCCC3)c(OC)c2)nc2ccc(C)cn12 | 23µM* | 18µM* | ? | -68*! | ? | ?
CN1CCN(C(=S)Nc2ccc(S(N)(=O)=O)cc2)CC1 | -2% | 4% | 2% | 25 | 12% | 0%
Cc1ccc(NC(=O)C2=NNC(=O)CC2)cc1S(=O)(=O)Nc1ccc(SC(F)F)cc1 | ? | ? | -27% | -16 | 0% | -5%
Cc1cccnc1Nc1nc(-c2ccccn2)cs1 | 0.13µM* | 0.15µM* | ? | -111* | 1µM* | 1.3µM*
COc1ccc2nc3ccccc3nc2c1N | ? | 8.2µM* | ? | -63* | ? | -24%
CC(C)N(C(=O)c1nn(C)c2c1CSc1ccccc1-2)C1CCCCC1 | 21µM* | 10µM* | ? | -18 | -22% | ?
CCOc1ncccc1C(=O)Nc1cccc(-c2nnc3n2CCCCC3)c1 | -5% | ? | ? | -9 | -5% | -2%
COc1ccc(N2CCN(c3cc(C(=O)NC4CCCCC4)ncn3)CC2)cc1OC | ? | ? | / | -9 | -10% | -4%
Cc1nn(CC(=O)Nc2cccnc2)c(=O)c2ccccc12 | 17% | -1% | -5% | -10 | 18% | -2%
O=[N+]([O-])c1ccc(S(=O)(=O)NCc2nc3cccnc3n2Cc2ccccc2Cl)cc1 | 15µM* | 15µM* | / | / | / | /
CCCCOc1cccc(C(=O)Nc2cc(NC(=O)c3ccco3)ccc2OC)c1 | 18µM* | 21µM* | / | / | / | /
